Compounds without any hit were thinned out: in the full panel of roughly 83,000, 20% have a hit.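 The test compound was applied at a single concentration to cells in 96-well plates for 48 hours, and percent growth was recorded.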 Unmarked numbers belong to inactive results. The source made the active and inactive calls. How the source made its calls: active means growth percent below 10; inactive means the rest.
Columns and labels:
Test in all cases: NCI-60 one-dose screen, 48 h (100 = growth as untreated, 0 = no growth, -100 = all killed)
NCI-H23 lung = conditions: 10 µM unless noted
NCI-H226 lung = conditions: 10 µM unless noted
NCI-H322M lung = conditions: 10 µM unless noted
HOP-62 NSCLC = conditions: 10 µM unless noted
NCI-H460 lung = conditions: 10 µM unless noted
786-0 renal = conditions: 10 µM unless noted
COLO 205 colon = conditions: 10 µM unless noted
DU-145 prostate = conditions: 10 µM unless noted
K-562 leukemia = conditions: 10 µM unless noted
MALME-3M melanoma = conditions: 10 µM unless noted
MDA-MB-231 breast = conditions: 10 µM unless noted
RXF 393 renal = conditions: 10 µM unless noted
SF-268 CNS = conditions: 10 µM unless noted
SF-295 CNS = conditions: 10 µM unless noted
SF-539 CNS = conditions: 10 µM unless noted
M14 melanoma = conditions: 10 µM unless noted
HOP-92 NSCLC = conditions: 10 µM
NCI-H522 lung = conditions: 10 µM
A549/ATCC NSCLC = conditions: 10 µM unless noted
UACC-257 melanoma = conditions: 10 µM unless noted

| Compound | growth (NCI-H23 lung) | growth (NCI-H226 lung) | growth (NCI-H322M lung) | growth (HOP-62 NSCLC) | growth (NCI-H460 lung) | growth (786-0 renal) | growth (COLO 205 colon) | growth (DU-145 prostate) | growth (K-562 leukemia) | growth (MALME-3M melanoma) | growth (MDA-MB-231 breast) | growth (RXF 393 renal) | growth (SF-268 CNS) | growth (SF-295 CNS) | growth (SF-539 CNS) | growth (M14 melanoma) | growth (HOP-92 NSCLC) | growth (NCI-H522 lung) | growth (A549/ATCC NSCLC) | growth (UACC-257 melanoma) |
| --- | --- | --- | --- | --- | --- | --- | --- | --- | --- | --- | --- | --- | --- | --- | --- | --- | --- | --- | --- | --- |
| COc1ccc(Nc2c3ccccc3nc3ccccc23)cc1 | 36.1% | 6.97% (active) | 43.3% | 33.7% | 9.36% (active) | 43.6% | 20.1% | 21.5% | 12.4% | 42.3% | 55.3% | 28.1% | 35.9% | 15.9% | 23.3% | 48% |  |  |  |  |
| CC(=O)OCC(=O)[C@@]1(O)[C@H](C)C[C@H]2[C@@H]3C=C(C)C4=Cc5c(cnn5-c5ccc(F)cc5)C[C@]4(C)[C@H]3[C@@H](O)C[C@@]21C | -28.2% (active) | 59.9% | 49.9% | -11.8% (active) |  | -26.5% (active) | -39.2% (active) | 13.9% | 12.6% | 61.8% | 53.1% | -12.3% (active) | 34.2% | -32.2% (active) | -39.6% (active) | 32.6% | 24.4% | -23.7% (active) | 16.7% | 49.8% |
| CCCCCCNC(=O)Oc1ccc(/C(=C(/C)Cc2ccc(OC)cc2)c2ccc(OCCN(C)C)cc2)cc1 | 82.5% | 85.7% | 86.5% | 74.6% |  | 59.4% | -60.4% (active) | 78.7% | -38.8% (active) | -34.7% (active) | 43% | 51.4% | 72.3% | 65.8% | 73.2% |  | 46% | 60% | 54% | 5.2% (active) |
| CCOC(=O)c1cc(-c2ccc(OC)cc2)[nH]c1NNC(=O)CCOC | 114% | 105% | 118% |  | 119% | 84.3% | 109% | 108% | 99.8% | 98.4% | 95% | 104% | 121% | 95.3% | 106% |  | 73.1% | 98% | 99.9% | 105% |
| O=C1NCCN1/N=C/c1c(Cl)nc2n1CCS2 | 106% | 151% | 94.6% |  | 111% | 90% | 133% | 85.8% | 87.3% | 91.7% | 130% | 150% | 113% | 111% | 94.9% |  | 51.3% | 34.3% | 113% | 105% |
| CCCC(CCC)Oc1ccc(CCCC2=C(O)c3ccccc3C(=O)C2=O)cc1 | 26.9% | 32.6% | -1.08% (active) |  | 9.9% (active) | 42.2% | 43.9% | 33.4% | 23% | 57% | 54.6% | 58.7% | 45.3% | 28.2% | 23.1% |  | 28.1% | 30.2% | 32.1% | 40.5% |
| COc1ccc2c(N)ncc(C#Cc3cc(C(=O)Nc4ccc(CN5CCN(C)CC5)c(C(F)(F)F)c4)cnc3C)c2c1 | -30.3% (active) | 55% | 31.6% | 45.3% |  | -55.6% (active) |  | -89.2% (active) | -63.4% (active) | -81.9% (active) | -85% (active) | -73.4% (active) | 6.51% (active) | 63% | -93.4% (active) | -78.1% (active) | 1.06% (active) | -38.3% (active) | -68.6% (active) | 27.4% |
| CC1=C(C)C[C@]2(C(=O)O[C@H]3CCCC[C@@H]32)[S@](=O)C1 | 97.9% | 109% | 106% | 106% |  | 102% | 108% | 107% | 102% | 110% | 125% | 112% | 96.4% | 106% | 114% | 103% | 105% |  | 96.5% | 97.7% |
| CCOC(=O)C1=C(C(F)(F)F)NC(=S)NC1CN1C(=O)c2ccccc2C1=O (stereo not given) | 87.5% | 116% | 103% |  | 106% | 99.7% | 119% | 115% | 101% | 92.9% | 90.2% | 113% | 101% | 93% | 104% |  | 82.3% | 111% | 118% | 110% |
| Cc1ccnc2c(NC(C)CCCN)cc(O)c(O)c12 (stereo not given) | 40.4% | 111% | 75.3% |  | 115% | 95.1% | 77.8% | 80.3% | 80.3% | 123% | 75.2% | 96.2% | 108% | 104% | 79.8% |  | 47.6% | 12.6% | 94.7% | 97.2% |
| CC(C)(C)c1ccc([I+]c2ccc(C(C)(C)C)cc2)cc1 | -13.7% (active) | 23.8% | 55.8% |  | 4.98% (active) | 16.8% | -42.1% (active) | -89.1% (active) | 1.42% (active) | -61.2% (active) | -30.3% (active) | 0.632% (active) | 1.36% (active) | 23.7% | 21.2% |  | -9.02% (active) | 7.79% (active) | 39.9% | 1.08% (active) |
| COc1ccccc1C(=O)Nc1cccc(-c2cc(=O)c3c(OC)c(OC)c(OC)cc3o2)c1 | 62.4% | 58.4% | 43.6% | 57.8% |  | 45.3% |  | 44.9% | 36.4% | 65.5% | 51.3% | 59% | 54.5% | 59.2% | 63.8% | 41.5% | -0.39% (active) | 44.3% | 48.2% | 61.5% |
| COC(=O)/C(Br)=C/c1c[nH]c2ccc(Br)cc12 | 98.9% | 90.9% | 100% |  | 112% | 55% | 95.8% | 104% | 74.7% | 95.2% | 80.9% | 32.6% | 97.7% | 64% | 95% |  | 41.6% | 63.9% | 89.9% | 88% |
| CC(C)(C)C(=O)CCCCCCCC/C=C/CCCC(O)c1ccco1 (stereo not given) | 102% | 112% | 95.5% |  | 112% | 94.5% | 124% | 102% | 82.4% | 109% | 102% | 99.7% | 106% | 105% | 97.3% |  | 79.1% | 120% | 108% | 105% |
| FC(F)(F)c1cccc(-c2[nH]ncc2-c2nnnn2-c2ccccc2)c1 | 73.9% | 76.2% | 57.7% |  | 21.8% | 58.2% | 36% | 76.1% | 11.8% | 61.6% | 41% | -20.4% (active) | 66.4% | 56.7% | 63.9% |  | 34.2% | 23% | 41.8% | 48.4% |
| Cc1ccc2c(O)c(O)cc(NC(C)CCCN)c2n1 (stereo not given) | 20.7% | 111% | 26% |  | 107% | 95.8% | 32.7% | 74.5% | 42.1% | 81.6% | 57.2% | 93.3% | 92.2% | 90.6% | 14.6% |  | 84.4% | 22.3% | 84.6% | 98.4% |
| N#Cc1c(N)nc(Nc2nc3ccccc3[nH]2)nc1-c1ccc(Cl)cc1 | 101% | 81.2% | 117% | 112% |  |  | 94.7% | 123% | 92.3% | 125% | 106% | 114% | 101% | 112% | 111% | 103% | 78.4% | 90.4% | 105% | 109% |

Reference: PubChem BioAssay (NCI)
